Test results published in PubChem BioAssay (NCATS).
Records with an inconclusive call do not appear. Activity calls are given as the source filed them. Calls follow the shape of the dose curve; as a rule, active = well fitted inhibition curve with a large enough effect; inconclusive = small, poorly fitted or top-dose-only effect; inactive = flat fitted curve, though single readings scatter.

How the values were obtained:
Test in all cases: qHTS profiling for inhibitors of Plasmodium falciparum proliferation (AID 504749); also: nearly all actives have a fitted effect of over 60% in size
Settings in all cases: P. falciparum in erythrocytes, SYBR Green DNA, 72 h; series mostly up to 28.7 µM
3D7 = tested on: 3D7
Summary of the method: (§1)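 P. falciparum-infected erythrocytes (0.3% parasitemia, 2.5% hematocrit final) were exposed to compounds for 72 h at 37 C in 5% CO2, then lysed with SYBR Green buffer overnight at room temperature; parasite DNA fluorescence was normalized to artemisinin and DMSO controls.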

7G8 = tested on: 7G8
Summary of the method: as §1

AA1029 = tested on: AA1029
Summary of the method: as §1

ATS95 = tested on: ATS95
Summary of the method: as §1

CP185 = tested on: CP185
Summary of the method: as §1

CP191 = tested on: CP191
Summary of the method: as §1

CP238 = tested on: CP238
Summary of the method: as §1

CP247 = tested on: CP247
Summary of the method: as §1

CP265 = tested on: CP265
Summary of the method: as §1

CP286 = tested on: CP286
Summary of the method: as §1

DFO2036 = tested on: DFO2036
Summary of the method: as §1

FAB9 = tested on: FAB9
Summary of the method: as §1

HB3 = tested on: HB3
Summary of the method: as §1

P94_40 = tested on: P94_40
Summary of the method: as §1

PAD = tested on: PAD
Summary of the method: as §1

PC15 = tested on: PC15
Summary of the method: as §1

PC49 = tested on: PC49
Summary of the method: as §1

TAB109 = tested on: TAB109
Summary of the method: as §1

TAB113 = tested on: TAB113
Summary of the method: as §1

TAB165 = tested on: TAB165
Summary of the method: as §1

Measured: Potency

CC(=O)OC1CC2CCC1(C)C2(C)C (stereo not given)
inactive: all assays above
